Values joined by “and” are separate entries in the source; they are usually repeats but may differ in a detail not shown here. Equal entries are not always repeated. Records with an inconclusive call do not appear. Where a call stands in place of a potency, no number is given. The source holds several records for some structures; these can differ, active in one and inactive in another. Active and inactive are the calls of the source. The call rests on the fitted dose curve; in most records, active means well fitted curve in the direction sought with a large enough effect in the repeat runs; inconclusive means weak or mixed curves; inactive means no such curve, though single readings can be large; an effect the other way counts as inactive or inconclusive.
Experiments:
[1] = qHTS RealTime-Glo MT Cell Viability Assay in HEK293 cells - 0 hour (AID 1224880); further: top concentration of the series differs between compounds; nearly all actives have a fitted effect of over 45% in size
Summary of the method: (§1)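 Luminescence, which tracks viable cell number through reduction of the prosubstrate to a NanoLuc substrate, was read over continuous 37 C culture. Cells (600/well) were premixed with reagent and rested 5 h before 23 nL of compound in DMSO was pinned.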

[2] = A CellTox Green Cytotoxicity Assay to monitor cytotoxicity in HEK293 cells - 32 hour (AID 1224881); further: nearly all actives have a fitted effect of over 40% in size; further: potency means the concentration at half of the fitted maximal effect
Summary of the method: (§2)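 Fluorescence from a DNA-binding dye excluded by viable cells was measured repeatedly in the same HEK293 wells (600 cells/well) during continuous compound exposure at 37 C. Each assay gives one read point: 0, 8, 16, 24, 32 or 40 h.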

[3] = A CellTox Green Cytotoxicity Assay to monitor cytotoxicity in HepG2 cells - 0 hour (AID 1224882); further: nearly all actives have a fitted effect of over 35% in size; further: potency means the concentration at half of the fitted maximal effect
Summary of the method: (§3)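 Real-time cytotoxicity: fluorescence of a cell-impermeant cyanine dye binding DNA of dead HepG2 cells, measured repeatedly (0–40 h) during compound exposure at 37 C. Cells seeded 600/well with reagent, dosed after 5 h.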

[4] = A CellTox Green Cytotoxicity Assay to monitor cytotoxicity in HepG2 cells - 32 hour (AID 1224883); further: nearly all actives have a fitted effect of over 50% in size; further: potency means the concentration at half of the fitted maximal effect
Summary of the method: as §3

[5] = A CellTox Green Cytotoxicity Assay to monitor cytotoxicity in HEK293 cells - 8 hour (AID 1224884); further: nearly all actives have a fitted effect of over 35% in size; further: potency means the concentration at half of the fitted maximal effect
Summary of the method: as §2

[6] = qHTS RealTime-Glo MT Cell Viability Assay in HepG2 cells - 16 hour (AID 1224885); further: nearly all actives have a fitted effect of over 50% in size
Summary of the method: (§4)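 Real-time, nonlytic viability: 600 HepG2 cells/well mixed with NanoLuc enzyme plus prosubstrate; 5 h settle, compound (DMSO) added by pintool; luminescence monitored over 40 h at 37 C.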

[7] = qHTS RealTime-Glo MT Cell Viability Assay in HEK293 cells - 24 hour (AID 1224886); further: top concentration of the series differs between compounds; nearly all actives have a fitted effect of over 50% in size
Summary of the method: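 Cells + reagent dispensed (600 cells/well, HEK293) → 5 h at 37 C/5% CO2 → 23 nL compound in DMSO pinned → 40 h at 37 C → luminescence read at 0, 8, 16, 24, 32, 40 h.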

[8] = qHTS RealTime-Glo MT Cell Viability Assay in HEK293 cells - 8 hour (AID 1224887); further: top concentration of the series differs between compounds; nearly all actives have a fitted effect of over 50% in size
Summary of the method: as §1

[9] = qHTS RealTime-Glo MT Cell Viability Assay in HepG2 cells - 0 hour (AID 1224889); further: nearly all actives have a fitted effect of over 50% in size
Summary of the method: as §4

[10] = A CellTox Green Cytotoxicity Assay to monitor cytotoxicity in HEK293 cells - 16 hour (AID 1224888); further: nearly all actives have a fitted effect of over 35% in size
Summary of the method: as §2

Structure (SMILES) | outcome [1] | Potency [2] | Potency [3] | Potency [4] | Potency [5] | outcome [6] | outcome [7] | outcome [8] | outcome [9] | Potency [10]
CC(=O)C1CCOC1=O (stereo not drawn) | inactive | inactive | inactive | inactive | inactive | inactive | inactive | inactive | inactive | –
Nc1nc(N)nc(NC2CC2)n1 | inactive | inactive | inactive | inactive | inactive | inactive | inactive | inactive | inactive | inactive
CNC(=O)O/N=C/C(C)(C)SC | inactive | inactive | inactive | inactive | inactive | inactive | inactive | inactive | inactive | inactive
O=C(O)Cc1ccccc1 | inactive | inactive | inactive | inactive | inactive | inactive | inactive | inactive | inactive | inactive
Cc1cccc(C)c1N | inactive | inactive | inactive | inactive | inactive | inactive | inactive | inactive | inactive | inactive
ClCCOCCCl | inactive | inactive | inactive | inactive | inactive | inactive | inactive | inactive | inactive | –
O=[N+]([O-])c1cc([As](=O)(O)O)ccc1O | inactive | inactive | inactive | inactive | inactive | inactive | inactive | inactive | inactive | inactive
Nc1cc(Cl)cc(Cl)c1 | inactive | inactive | inactive | inactive | inactive | inactive | inactive | inactive | inactive | inactive
OCC(O)CCl (stereo not drawn) | inactive | inactive | inactive | inactive | inactive | inactive | inactive | inactive | inactive | inactive
OCc1ccco1 | inactive | inactive | inactive | inactive | inactive | inactive | inactive | inactive | inactive | inactive
COP(=S)(OC)Oc1ccc(SC)c(C)c1 | inactive | inactive | inactive | inactive | inactive | inactive | inactive | inactive | inactive | inactive
CNC(=O)Oc1cccc2ccccc12 | inactive | inactive | inactive | inactive | inactive | inactive | inactive | inactive | inactive | inactive
COC(C)(C)CCCC(C)C/C=C/C(C)=C/C(=O)OC(C)C (stereo not drawn) | inactive | inactive | inactive | inactive | inactive | inactive | inactive | inactive | inactive | inactive
O=C/C=C/c1ccccc1 | inactive | inactive | inactive | inactive | inactive | inactive | inactive | inactive | inactive | inactive
CCOP(=S)(OCC)Oc1cc(C)nc(C(C)C)n1 | inactive | inactive | inactive | inactive | inactive | inactive | inactive | inactive | inactive | inactive
Cc1cc(Cl)ccc1OC(C)C(=O)O (stereo not drawn) | inactive | inactive | inactive | inactive | inactive | inactive | inactive | inactive | inactive | inactive
O=C(O)C1C(C(=O)O)C2(Cl)C(Cl)=C(Cl)C1(Cl)C2(Cl)Cl (stereo not drawn) | inactive | inactive | inactive | inactive | inactive | inactive | inactive | inactive | inactive | inactive
O=C(O)C(Br)Br | inactive | inactive | inactive | inactive | inactive | inactive | inactive | inactive | inactive | inactive
C/C=C/c1ccc2c(c1)OCO2 | inactive | inactive | inactive | inactive | inactive | inactive | inactive | inactive | inactive | inactive
CNC(=O)O/N=C(\SC)C(=O)N(C)C | inactive | inactive | inactive | inactive | inactive | inactive | inactive | inactive | inactive | inactive
CCSC(=O)N1CCCCCC1 | inactive | inactive | inactive | inactive | inactive | inactive | inactive | inactive | inactive | –
O=[N+]([O-])c1ccc(Cl)cc1 | inactive | inactive | inactive | inactive | inactive | inactive | inactive | inactive | inactive | inactive

Structure (SMILES) | outcome [1] | Potency [2] | Potency [3] | Potency [4] | Potency [5] | outcome [6] | outcome [7] | outcome [8] | outcome [9] | Potency [10]
CN(C)C(=O)Nc1cccc(C(F)(F)F)c1 | inactive | inactive | inactive | inactive | inactive | inactive | inactive | inactive | inactive | inactive
c1ccc2c(c1)CCCC2 | inactive | inactive | inactive | inactive | inactive | inactive | inactive | inactive | inactive | inactive
CCOP(=S)(OCC)Oc1ccc([N+](=O)[O-])cc1 | inactive | inactive | inactive | inactive | inactive | inactive | inactive | inactive | inactive | inactive
NNc1ccccc1 | inactive | inactive | inactive | inactive | inactive | inactive | inactive | inactive | inactive | inactive
Cc1cccc(N)c1 | inactive | inactive | inactive | inactive | inactive | inactive | inactive | inactive | inactive | inactive
O=S(=O)(O)OOS(=O)(=O)O | inactive | inactive | inactive | inactive | inactive | inactive | inactive | inactive | inactive | inactive
Cc1ccc(O)c(C)c1 | inactive | inactive | inactive | inactive | inactive | inactive | inactive | inactive | inactive | inactive
COP(=S)(OC)SCN1C(=O)c2ccccc2C1=O | inactive | inactive | inactive | inactive | inactive | inactive | inactive | inactive | inactive | inactive
CCCCCCCCCCCCCCCCCC(=O)O | inactive | inactive | inactive | inactive | – | inactive | inactive | inactive | inactive | inactive
C=C(C)C(=O)OCC(CC)CCCC (stereo not drawn) | inactive | inactive | inactive | inactive | inactive | inactive | inactive | inactive | inactive | –
O=C(O)c1cc(Oc2ccc(C(F)(F)F)cc2Cl)ccc1[N+](=O)[O-] | inactive | inactive | inactive | inactive | inactive | inactive | inactive | inactive | inactive | –
CN(C)C(=O)C(c1ccccc1)c1ccccc1 | inactive | inactive | inactive | inactive | inactive | inactive | inactive | inactive | inactive | –
C=CC(=O)OCC(CC)CCCC (stereo not drawn) | inactive | inactive | inactive | inactive | inactive | inactive | inactive | inactive | inactive | –
CCNc1nc(Cl)nc(NC(C)C)n1 | inactive | inactive | inactive | inactive | inactive | inactive | inactive | inactive | inactive | –
C=CC(=O)OCCCCCC(C)C | inactive | inactive | inactive | inactive | inactive | inactive | inactive | inactive | inactive | –
O=C(O)COc1ccccc1 | inactive | inactive | inactive | inactive | inactive | inactive | inactive | inactive | inactive | –
CC(C)c1cccc(C(C)C)c1O | inactive | 24.5 µM (active) and 43.6 µM (active) and inactive | inactive and 43.6 µM (active) | 43.6 µM (active) and inactive | inactive and 43.6 µM (active) | inactive | inactive | inactive | inactive | –
CN(C)C(=O)Cl | inactive | inactive | inactive | inactive | – | inactive | inactive | inactive | inactive | inactive
FC(F)(F)c1ccc(Cl)cc1 | inactive | inactive | inactive | inactive | inactive | inactive | inactive | inactive | inactive | –
CC12CC1(C)C(=O)N(c1cc(Cl)cc(Cl)c1)C2=O (stereo not drawn) | inactive | inactive | inactive | inactive | inactive | inactive | inactive | inactive | inactive | –
Oc1c(Br)cc(Br)cc1Br | inactive | inactive | inactive | inactive | inactive | inactive | inactive | inactive | inactive | –
COc1cc(-c2ccc(N)c(OC)c2)ccc1N | inactive | inactive | inactive | inactive | – | inactive | inactive | inactive | inactive | inactive

— PubChem BioAssay (Tox21)
